AMA1-RON2 inh – disrupts binding of P. falciparum AMA1 to RON2; AlphaScreen AMA1-biotinylated RON2 peptide binding; Potency, µM (top dose mostly 58.2 µM), for the others: at the highest dose activity change, negative = inhibition, hits mostly inhibitors; 0.2% of 360,000 active; AID 720542;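 note: potency is the fitted concentration of half-maximal effect; 0% = vehicle wells and -100% = peptide control; nearly all actives have a fitted effect of over 45% in size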
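AMA1 (3D7) with his tag at 25 nM final met compounds first, then biotinylated RON2 peptide at 25 nM; detection used donor plus acceptor beads, 10 µg/mL apiece, read by AlphaScreen after 30 min at room temperature.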
NS1 inh – blocks influenza NS1 protein function; Potency, µM (titrated, usually from 46.1 µM), for inactives: at the top dose activity, positive = more growth; 0.4% of 270,000 active; calls by dose curve; note: potency is the fitted concentration of half-maximal effect; actives are rising curves; nearly all actives have a fitted effect of over 50% in size
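Compounds were scored for reversing the slow growth caused by influenza A NS1 in S. cerevisiae, measured by optical density at 600 nm. Assay medium contained 2% galactose at pH 6.0; NS1-free yeast of the same strain were the positive control.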
SARS PLpro yeast – SARS-CoV PLP inhibition in yeast | Potency, µM (series often up to 32.9 µM), for the others: at the highest dose activity, positive = growth rescue, most hits filed as activators | AID 485353 | S. cerevisiae expressing SARS-CoV PLpro, growth rescue | 0.19% of 330,000 active; calls by dose curve; note: potency is the fitted concentration of half-maximal effect; 0% is about no effect; nearly all actives have a fitted effect of over 55% in size
Pf growth 48h – inhibits P. falciparum growth in the first generation, 48 h. AID 504832. Potency, µM (highest dose often 28.7 µM), inactives show at the top dose activity change, negative = inhibition, most hits filed as inhibitors. P. falciparum luciferase growth in erythrocytes, 48 h. 5.9% of 310,000 active; note: potency is the fitted concentration of half-maximal effect; % is set by controls: 0 for no effect and ±100 for the full control effect
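Luciferase-expressing P. falciparum in infected erythrocytes (2% hematocrit, 0.1% parasitemia final) in RPMI 1640/0.5% Albumax were exposed to compound for 48 hours at 37 C, 5% CO2; growth read as luminescence.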
Pf growth 96h – P. falciparum growth inhibition at 96 hours. AID 504834. P. falciparum luciferase reporter growth, 96 h. 6.9% of 320,000 active. Potency, µM (titrated, usually from 28.7 µM), for inactives: at the top dose activity change, negative = inhibition, actives largely listed as inhibitors; note: potency is the fitted concentration of half-maximal effect; % is set by controls: 0 for no effect and ±100 for the full control effect
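Erythrocytes infected with luciferase-expressing P. falciparum were dispensed at 2% hematocrit and 0.05% parasitemia (final), then incubated with compounds 96 hours at 37 C in 5% CO2. Luminescence after detection reagent addition reported growth.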
HCV inh – inhibitors of hepatitis C virus infection. Huh7.5.1 HCVcc-Cre infection, luciferase reporter, 44 h. Potency, µM (doses to about 41.8 µM), for the others: at the top dose activity change, negative = inhibition, hits mostly inhibitors. 3.4% of 340,000 active; note: potency is the fitted concentration of half-maximal effect; % is set by controls: 0 for no effect and ±100 for the full control effect
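1,000 cells/well; 4 h culture; + compound; + HCVcc-Cre (~0.5 moi); 44 h; luciferase substrate, RT 15 min; read 15 sec.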
NS1 inh valid – influenza NS1 function inhibition validation; activity change, negative = inhibition, % at 32.9 µM; 1,400 tested, under 10 active; influenza NS1 function cell assay, 15-point titration; shares compounds with NS1 inh; calls by dose curve; note: 0% is about no effect
PR8 titer – influenza virus titer reduction, NS1 project. shares compounds with NS1 inh. MDCK infected influenza A/PR/8/34, virus titer TCID50; hits give low values. virus titer (log TCID50), log10 TCID50 at 5 µM. 30% of 95 active; call rule not given here
Starred values were filed as active, the others as inactive; ? = inconclusive; . = no result shown; ! = not confirmed by another sample. Hits are enriched below; roughly 12% of the tested compounds scored in any of these assays. Unless noted, calls come from the whole dose curve; as a rule, active = well fitted curve in the direction sought with a large enough effect; inconclusive = small, poorly fitted or top-dose-only effect, or another doubt; inactive = no such curve, though single readings can be large; an effect the other way counts as inactive or inconclusive.

SMILES	AMA1-RON2 inh	NS1 inh	SARS PLpro yeast	Pf growth 48h	Pf growth 96h	HCV inh	NS1 inh valid	others
COc1ccc(/C=N/NC(N)=S)cc1OC(=O)c1cccc2ccccc12	6%	2.2µM*	?	?	?	?	?
Cc1c(N=Cc2cccs2)c(=O)n(-c2ccccc2)n1C	7%	14µM*	2%	.	16%	12%	0
CCCc1c(C(=O)N/N=C/C(C)=C/c2ccccc2)nnn1-c1nonc1N	18%	-6%	-2%	-26%	-18%	-20%	.
O=C1NC(=S)S/C1=C/c1ccc(N2CCOCC2)o1	2%	7.9µM*	-8%	9%	28%	?	2
O=C(CSc1nc2ccccc2c(=O)[nH]1)Nc1ccc(Br)cc1	-4%	-9%	0%	11%	1%	2%	.
CCOC(=O)C1CCN(C(=O)CSc2ccccc2)CC1	7%	11µM*	1%	6%	1%	7%	17
CCOC(=O)c1c(C)[nH]c(C(=O)CN2C(=O)NC(C)(c3ccc4ccccc4c3)C2=O)c1C (stereo unspecified)	-13%	?	-3%	?	5.2µM*	.	-6
Cc1ccc(F)c([C@H]2[C@H]3C=CC[C@@H](C)[C@@H]3C(=O)N2Cc2ccccc2)c1	2%	?	-16%	?	?	18%	?	PR8 titer=9
CC(C)CC(NC(=O)C(COCc1ccccc1)NC(=O)OC(C)(C)C)C(=O)NN (stereo unspecified)	84%	.	0%	?	-35%	-1%	.
O=c1c2sc3nc(N4CCOCC4)c4c(c3c2ncn1C(c1ccccc1)c1ccccc1)CCCC4	-4%	.	.	.	.	2%	.
COc1ccccc1/C=N/NC(=O)c1[nH]c(C)c(C(=O)N/N=C/c2ccccc2OC)c1C	10%	?	-10%	29%	?	?	?
Cc1cc(NC(=O)c2ccccc2)ncc1NC(=O)c1ccco1	-11%	?	-25%	33%	.	-2%	-23
Cc1cc(NC(=O)c2ccc(C#N)cc2)on1	3%	1%	-1%	-2%	4%	2%	.
O=c1[nH]c(C2CCCN(S(=O)(=O)c3ccccc3)C2)nc2c1nnn2Cc1ccccc1Br (stereo unspecified)	-2%	7.1µM*	?	?	?	1%	?
Cc1ccc(/C=N/NC(=O)CN(Cc2ccccc2)S(=O)(=O)c2ccc3c(c2)OCCO3)cc1	-14%	13µM*	-3%	?	22%	?	2	PR8 titer=8.5
Cc1ccc(NC(=O)CN2C(=O)S/C(=C\c3cc(C)n(-c4cccc(C(=O)O)c4)c3C)C2=O)cc1	-1%	11µM*	1%	3%	-18%	-19%	7
COc1ccc(Br)c(/C=N/NC(=O)COc2ccc(-c3ccccc3)cc2)c1	-4%	?	.	?	-18%	7.9µM*	-12
COC1=C(OC)C(=O)c2ccccc2C1=O	.	-20%	.	.	.	.	.
CC(C)c1cccc(-c2csc(C(O)c3cccc(Cl)c3)n2)c1 (stereo unspecified)	27%	.	.	.	.	.	.
COc1ccccc1NC(=O)CSc1ccc(-c2ccc(-n3cccn3)cc2)nn1	-1%	.	-3%	?	?	?	.
O=C1CC2(CCN(C(=O)c3ccc(F)cc3)CC2)Oc2ccccc21	7%	.	-2%	-5%	22%	8%	.
O=C(NC(Cc1ccccc1)C(=O)O)/C(=C\c1ccccc1)NC(=O)c1ccc(Br)o1 (stereo unspecified)	5%	26%	1%	22%	16%	2%	.
COc1cc(OC)cc(-c2noc(-c3csc([C@@H]4O[C@H](CO)[C@H](O)[C@H](O)[C@H]4O)n3)n2)c1	-19%	.	.	.	.	.	.
Cc1ccc(N(CC(=O)Nc2cccc(C)c2)S(=O)(=O)c2cccc3nonc23)cc1	-9%	7.1µM*	-6%	?	-2%	?	-14	PR8 titer=8.3
CN(Cc1ccccc1)C(=O)c1ccc2c(c1)OCO2	2%	1%	22%	16%	?	13%	.
SMILES	AMA1-RON2 inh	NS1 inh	SARS PLpro yeast	Pf growth 48h	Pf growth 96h	HCV inh	NS1 inh valid	others
C/C(=N\Nc1c([N+](=O)[O-])c(C)nn1C)c1ccc(F)cc1F	-28%	.	-3%	?	-39%	7%	.
CCNc1nc(NCC)n2c(SCC(=O)O)nnc2n1	-9%	10µM*	-3%	-3%	.	10%	8
COc1cc2nc(N3CCN(C(=O)C4COc5ccccc5O4)CC3)nc(N)c2cc1OC (stereo unspecified)	-19%	35µM*!	-4%	4.7µM*	3.7µM*	?	-33
Cc1ccc(CN(C)C(=O)CCc2nc3sc4c(c3c(=O)[nH]2)CCCC4)o1	-8%	2%	6%	25%	?	4%	.
C=CCN1C(=O)/C(=C\C=C2\N(C)c3ccccc3C2(C)C)SC1=S	9%	1%	-13%	-5%	29%	?	.
Cc1nn(C)cc1S(=O)(=O)N1CCCCC1C (stereo unspecified)	-4%	0%	3%	2%	15%	8%	.
CCOc1ccc2[nH]c(=O)c(CN(Cc3ccc(F)cc3)C(=O)c3ccco3)cc2c1	-6%	11µM*	-2%	-10%	.	-68%	-11
Cc1cnn(-c2cc(N/N=C/c3ccccc3Cl)ncn2)c1	6%	14µM*	3%	18%	15%	20%	-14
COc1ccccc1C(=O)NCC(=O)NCc1cc(=O)n(C)c(=O)n1C	2%	-12%	2%	2%	38%	10%	.
COc1cccc(NC(=O)c2ccc3nc(C)sc3c2)c1	2%	-40%	-16%	14%	?	-9%	.
CN(C)N1C(N)=C(C#N)C(c2cccc3ccccc23)C2=C1CC(c1ccccc1)CC2=O (stereo unspecified)	29%	22µM*	0%	9.3µM*	?	?	-1
COc1ccc(OC)c2c1sc(=NC(=O)C(C)C)n2C	-2%	-16%	4%	.	-62%	7%	.
